Experimental findings from PubChem BioAssay (NCI) are described below.

This is part of a sample that, as a whole, favours compounds with a hit. Of some 83,000 tested, about 20% had one in any assay.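 Cells were grown in 96-well plates and exposed to the test compound at a single concentration for 48 hours; results are reported as percent growth, with values below 10 considered active.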 Unmarked numbers belong to inactive results. Active and inactive are the calls of the source.

Test systems include T-47D breast; BT-549 breast; MDA-MB-435 melanoma; SW-620 colon; MCF7 breast; HCT-116 colon; HCC-2998 colon; KM12 colon.
What all share (test): NCI-60 one-dose screen, 48 h (100 = growth as untreated, 0 = no growth, -100 = all killed)
Conditions in all cases: 10 µM unless noted

In the case of `c1ccc(-c2c(-c3ccccc3)[n+](Cc3ccc4ccccc4c3)c(-c3ccccc3)n2Cc2ccc3ccccc3c2)cc1`, the growth in the assay with T-47D breast is -60.9% (active); in the assay on BT-549 breast, -87.1% (active); in the assay on MDA-MB-435 melanoma, -93.9% (active); in the assay with SW-620 colon it was -81.7% (active); with MCF7 breast, -72.9% (active); with HCT-116 colon, -74.8% (active). Further, the values for the growth with HCC-2998 colon and in the assay with KM12 colon were -90.3% (active) and -82.9% (active), respectively.
Take `Cc1nn(-c2ccc(Br)cc2)c2nc(CCl)[nH]c(=O)c12`: the growth with T-47D breast was 91.5%; with BT-549 breast it was 101%; in the assay on MDA-MB-435 melanoma it was 103%; in the assay on SW-620 colon, 110%; with MCF7 breast, 82.3%; with HCT-116 colon, 98.3%. The growth is 105% in the assay on HCC-2998 colon and 83.6% in the assay on KM12 colon.
On to `N=c1c2cc(-c3ccccc3)oc2ncn1/N=C/c1ccccc1`, for which the growth is 94% in the assay with T-47D breast; 92.1% in the assay on BT-549 breast; 7.67% (active) in the assay with MDA-MB-435 melanoma; 60.1% in the assay with SW-620 colon; 50.4% with MCF7 breast; 65% in the assay on HCT-116 colon. Besides, the growth with HCC-2998 colon was 99%; in the assay on KM12 colon, 59%.
As to `IP(CCCSc1n(Cc2ccc3ccccc3c2)c(-c2ccccc2)c(-c2ccccc2)[n+]1Cc1ccc2ccccc2c1)(c1ccccc1)(c1ccccc1)c1ccccc1`, the growth with T-47D breast is 2.62% (active); with BT-549 breast it was 20%; in the assay on MDA-MB-435 melanoma, 14.9%; in the assay with SW-620 colon, 45.7%; in the assay with MCF7 breast, 9.71% (active); in the assay with HCT-116 colon, 14.1%. Moreover, the growth in the assay on HCC-2998 colon is 24.3%; with KM12 colon, 4.9% (active).
`Cc1ccc(Nc2ncnc3c2c(C)nn3-c2ccc([N+](=O)[O-])cc2)cc1`: the growth in the assay on T-47D breast was 78.8%; with BT-549 breast it was 92.5%; in the assay on MDA-MB-435 melanoma, 95.7%; in the assay on SW-620 colon, 65.5%; with MCF7 breast it was 83%; in the assay with HCT-116 colon it was 58.9%. The growth in the assay on HCC-2998 colon was 97.4%; in the assay on KM12 colon it was 81.2%.
Regarding `CCOC(=O)/C(F)=C/C1CC1C1CCCCC1` (stereo not given), the growth was 102% in the assay on T-47D breast; 124% with BT-549 breast; 102% in the assay with MDA-MB-435 melanoma; 101% in the assay on SW-620 colon; 92.2% with MCF7 breast; 97.2% in the assay on HCT-116 colon. For the same compound, the growth in the assay with HCC-2998 colon was 107%; with KM12 colon, 104%.
In the case of `C[C@@H]1C[C@H]2C(=O)OCC(NC(=O)[C@H](Cc3cc(F)cc(F)c3)NC(=O)Nc3ccc(Cl)cc3F)C(=O)N3CCC[C@H]3C(=O)N3CCCC[C@H]3C(=O)N[C@@H](C)C(=O)N2C1` (stereo not given in full), the growth in the assay on T-47D breast was 28.8%; in the assay on BT-549 breast it was 21.4%; in the assay with MDA-MB-435 melanoma, 19.9%; in the assay on SW-620 colon it was 37.7%; in the assay with MCF7 breast, 12.6%; in the assay with HCT-116 colon, -6.65% (active). The growth with HCC-2998 colon is 15.8%; in the assay on KM12 colon, 36.1%.
On to `CCNCCCn1c2c(c3cc(OC)c(OC)cc3c1=O)C(=O)c1cc(OC)cnc1-2`, for which the growth with T-47D breast is -0.933% (active); in the assay with BT-549 breast, 27.3%; with MDA-MB-435 melanoma, 38%; in the assay with SW-620 colon, 37.1%; in the assay on MCF7 breast, 8.05% (active); in the assay with HCT-116 colon, 0.589% (active). Further, the values for the growth in the assay with HCC-2998 colon and with KM12 colon were 43.4% and 45.4%, respectively.
With `O=C(O)c1ccc(-n2cc(CNc3ccc(F)cc3)c(-c3ccc(C(F)(F)F)cc3)n2)cc1`, the growth was 78.2% with T-47D breast; 103% in the assay with BT-549 breast; 80.9% with MDA-MB-435 melanoma; 98.6% with SW-620 colon; 67.8% in the assay on MCF7 breast; 83.3% with HCT-116 colon. Moreover, the growth in the assay on HCC-2998 colon was 102%; in the assay on KM12 colon, 78.7%.
For `C=CCn1c(SCC(=O)Nc2cccc(C(=O)/C=C/c3ccccc3Cl)c2)nc2ccccc2c1=O`, the growth in the assay on T-47D breast was 74.5%; with BT-549 breast, 99.7%; in the assay on MDA-MB-435 melanoma, 89.1%; with SW-620 colon, 67.2%; in the assay with MCF7 breast, 24.4%; in the assay on HCT-116 colon, -86.9% (active). For the same compound, the growth in the assay on HCC-2998 colon is 100%; with KM12 colon it was 80.2%.
As for `Fc1ccc(-c2cc3nc(C(Cl)Cl)nc(-c4cccs4)n3n2)cc1`, the growth is 25.2% in the assay with T-47D breast; 92% in the assay with BT-549 breast; 14.3% in the assay on MDA-MB-435 melanoma; 2.69% (active) in the assay on SW-620 colon; 3.99% (active) with MCF7 breast; -2.24% (active) in the assay with HCT-116 colon. In addition, the results for the growth in the assay with HCC-2998 colon and in the assay with KM12 colon were -61.5% (active) and -30.5% (active), respectively.
On to `COc1cc(CNC(=O)Cc2ccccc2[N+](=O)[O-])ccc1OCC(=O)NO`, for which the growth was 103% in the assay with T-47D breast; 106% in the assay on BT-549 breast; 106% in the assay with MDA-MB-435 melanoma; 110% with SW-620 colon; 95.1% with MCF7 breast; 107% with HCT-116 colon. The growth in the assay on HCC-2998 colon is 108%; in the assay on KM12 colon, 101%.
`CCOC(=O)C1=C(C)N=C2Sc3ccccc3N2C1c1ccccc1` (stereo not given): the growth with T-47D breast is 76.6%; with BT-549 breast, 92.2%; in the assay on MDA-MB-435 melanoma, 102%; in the assay on SW-620 colon it was 92.2%; in the assay with MCF7 breast, 106%; with HCT-116 colon, 65%. Also, the values for the growth in the assay with HCC-2998 colon and in the assay on KM12 colon were 97.1% and 93.9%, respectively.
Regarding `CCNC(=O)Oc1ccc(/C(=C(/C)c2ccc(Cl)cc2)c2ccc(OCCN3CCCC3)cc2)cc1`, the growth in the assay on T-47D breast was 56.8%; with BT-549 breast, 90.4%; in the assay on MDA-MB-435 melanoma, 89.8%; in the assay with SW-620 colon it was 83.1%; in the assay with MCF7 breast, 25.3%; in the assay with HCT-116 colon it was 53.1%. Further, the growth is 77.4% with HCC-2998 colon and 95.5% with KM12 colon.
As to `C/C=C/C=C1\C[C@H]2CO[C@H](O2)C1=O`, the growth is 98.4% with T-47D breast; 127% in the assay with BT-549 breast; 101% in the assay on MDA-MB-435 melanoma; 69.1% in the assay on SW-620 colon; 67.1% in the assay with MCF7 breast; 82.3% in the assay with HCT-116 colon. The growth with HCC-2998 colon was 114%; in the assay with KM12 colon, 103%.
